The record followed here is PubChem BioAssay (NCI).

The panel holds about 79,000 compounds, 15% with a hit somewhere; the sample as a whole holds those more often. A number with no mark means an inactive call. The source made the active and inactive calls. Cut-off read from the data, not from the text of the source: active = growth inhibition above about 70%; inactive = the rest.

Assay [1] in a line: NCI Yeast Anticancer Drug Screen. Data for the rad50 strain (AID 155).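 Note: 0% = growth of vehicle-only cultures of the same strain.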 To be noted: S. cerevisiae rad50 strain growth inhibition, stronger effect = higher value. Put shortly: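 Inhibition values express reduced yeast growth in compound-treated cultures relative to vehicle-treated controls.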
Assay [2] is described as follows: NCI Yeast Anticancer Drug Screen. Data for the mec2-1 strain (AID 157). To be noted: S. cerevisiae mec2-1 strain, stronger effect = higher value. An outline of the steps: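 mec2-1 yeast strain, carrying an alteration in DNA damage repair or cell cycle control, was exposed to compounds; growth inhibition was measured relative to vehicle-treated controls.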
Assay [3] in a line: NCI Yeast Anticancer Drug Screen. Data for the sgs1 mgt1 strain (AID 161).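 Note: 0% = growth of cultures given vehicle only.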 To be noted: S. cerevisiae sgs1 mgt1 strain, stronger effect = higher value. An outline of the steps: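 Yeast cells carrying a defined DNA-repair defect were exposed to test compounds. Growth inhibition was measured relative to vehicle-treated controls.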
A short description of assay [4]: NCI Yeast Anticancer Drug Screen. Data for the cln2 rad14 strain (AID 165).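 Note: 0% = growth equal to vehicle treated cultures.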 Particulars: S. cerevisiae cln2 rad14 strain, stronger effect = higher value. An outline of the steps:
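Yeast carrying cln2 and rad14 alterations (cell cycle control and DNA damage repair) were exposed to compounds. Growth inhibition was measured against vehicle-treated controls.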

Assay [5] is described as follows: NCI Yeast Anticancer Drug Screen. Data for the bub3 strain (AID 167). To be noted: S. cerevisiae bub3 mutant strain, stronger effect = higher value. An outline of the steps:
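Steps: expose the mutant yeast strain to compound; grow alongside vehicle-treated cultures; measure growth; express inhibition against the vehicle cultures.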

Assay [6] can be described thus: NCI Yeast Anticancer Drug Screen. Data for the mlh1 rad18 strain (AID 175). Particulars: S. cerevisiae mlh1 rad18 strain growth inhibition, stronger effect = higher value. Put shortly: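 Growth inhibition of the yeast strain was measured after compound exposure and expressed relative to vehicle-treated controls. The strain carries defined defects in DNA damage repair.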
The mark [7] stands for this setting: at 5.0 µM (retest, dose inferred, filed as 0.5).
Where [8] appears, read: at 50.0 µM (retest, dose inferred, filed as 5.0).

Consider `CCCC(=O)Oc1c(Br)cc(Br)cc1Br`, for which the growth inhibition was -1% in assay [1] (setting [7]); 17% in assay [1] (setting [8]); 21.6% in assay [1] (at 50.0 µM); -4% in assay [2] (setting [7]); 7% in assay [2] (setting [8]); 21.3% in assay [2] (at 50.0 µM). Further, the growth inhibition in assay [3] (setting [7]) is -4%; in assay [3] (setting [8]) it was 7%; in assay [3] (at 50.0 µM), 19.1%; in assay [4] (setting [7]), -6%; in assay [4] (setting [8]) it was -19%; in assay [4] (at 50.0 µM), 44.9%. In addition, the growth inhibition in assay [5] (setting [7]) is 1%; in assay [5] (setting [8]) it was 19%; in assay [5] (at 50.0 µM), 45.5%; in assay [6] (setting [7]) it was -1%; in assay [6] (setting [8]), 12%; in assay [6] (at 50.0 µM), 20.6%.
Consider `COC(O)C12OC3CO[Si](C(C)C)(C(C)C)O[Si](C(C)C)(C(C)C)OC3C1Oc1nc(=O)ccn12` (configuration not stated), for which the growth inhibition was 10% in assay [1] (setting [7]); 98% (active) in assay [1] (setting [8]); 88.7% (active) in assay [1] (at 50.0 µM); 13% in assay [2] (setting [7]); 99% (active) in assay [2] (setting [8]); 91.7% (active) in assay [2] (at 50.0 µM). Moreover, the growth inhibition in assay [3] (setting [7]) is -25%; in assay [3] (setting [8]) it was 98% (active); in assay [3] (at 50.0 µM), 86.5% (active); in assay [4] (setting [7]) it was 1%; in assay [4] (setting [8]) it was 97% (active); in assay [4] (at 50.0 µM) it was 86.7% (active). In addition, the growth inhibition is -4% in assay [5] (setting [7]); 98% (active) in assay [5] (setting [8]); 87.5% (active) in assay [5] (at 50.0 µM); 15% in assay [6] (setting [7]); 98% (active) in assay [6] (setting [8]); -69.8% in assay [6] (at 50.0 µM).
As for `CC(=O)c1c(-c2ccco2)c(C#N)c(=S)n(C2OC(CO)C(O)C(O)C2O)c1-c1ccccc1` (configuration not stated), the growth inhibition in assay [1] (setting [7]) is -9%; in assay [1] (setting [8]), 12%; in assay [1] (at 50.0 µM) it was 32.9%; in assay [2] (setting [7]), -4%; in assay [2] (setting [8]) it was 17%; in assay [2] (at 50.0 µM), 49.6%. In addition, the growth inhibition is 0% in assay [3] (setting [7]); 44% in assay [3] (setting [8]); 58.5% in assay [3] (at 50.0 µM); 14% in assay [4] (setting [7]); 28% in assay [4] (setting [8]); 35.2% in assay [4] (at 50.0 µM). Besides, the growth inhibition is 8% in assay [5] (setting [7]); 20% in assay [5] (setting [8]); 50.8% in assay [5] (at 50.0 µM); -25% in assay [6] (setting [7]); 45% in assay [6] (setting [8]); 62.6% in assay [6] (at 50.0 µM).
For `COc1ccc(Cc2nc3ccc(Cl)cc3[nH]2)cc1`, the growth inhibition was 4% in assay [1] (setting [7]); 42% in assay [1] (setting [8]); 77% (active) in assay [1] (at 50.0 µM); -4% in assay [2] (setting [7]); 59% in assay [2] (setting [8]); 76.4% (active) in assay [2] (at 50.0 µM). The growth inhibition in assay [3] (setting [7]) is 4%; in assay [3] (setting [8]) it was 78% (active); in assay [3] (at 50.0 µM) it was 82% (active); in assay [4] (setting [7]), -6%; in assay [4] (setting [8]) it was 14%; in assay [4] (at 50.0 µM), 66%. Also, the growth inhibition is 1% in assay [5] (setting [7]); 44% in assay [5] (setting [8]); 84.3% (active) in assay [5] (at 50.0 µM); 23% in assay [6] (setting [7]); 74% (active) in assay [6] (setting [8]); 86.9% (active) in assay [6] (at 50.0 µM).
Regarding `CCOc1c(N=Nc2ccccc2Cl)c(-c2ccccc2)nn1C(=S)S`, the growth inhibition is -1% in assay [1] (setting [7]); 20% in assay [1] (setting [8]); 52.7% in assay [1] (at 50.0 µM); -4% in assay [2] (setting [7]); 24% in assay [2] (setting [8]); 57.6% in assay [2] (at 50.0 µM). Further, the growth inhibition in assay [3] (setting [7]) was -2%; in assay [3] (setting [8]), -70%; in assay [3] (at 50.0 µM), 28.8%; in assay [4] (setting [7]) it was -7%; in assay [4] (setting [8]), 27%; in assay [4] (at 50.0 µM) it was 48.5%. Besides, the growth inhibition in assay [5] (setting [7]) is 3%; in assay [5] (setting [8]), 64%; in assay [5] (at 50.0 µM), 78.5% (active); in assay [6] (setting [7]), -2%; in assay [6] (setting [8]), 31%; in assay [6] (at 50.0 µM) it was 42.9%.
Turning to `O=C1C(Cl)=C(Cl)C(=O)c2cc(Cl)c(Cl)cc21`, the growth inhibition in assay [1] (setting [7]) was 82% (active); in assay [1] (setting [8]), 99% (active); in assay [1] (at 50.0 µM), 83.9% (active); in assay [2] (setting [7]), 89% (active); in assay [2] (setting [8]), 99% (active); in assay [2] (at 50.0 µM), 84% (active). In addition, the growth inhibition is 65% in assay [3] (setting [7]); 99% (active) in assay [3] (setting [8]); 97.1% (active) in assay [3] (at 50.0 µM); 86% (active) in assay [4] (setting [7]); 97% (active) in assay [4] (setting [8]); 88.2% (active) in assay [4] (at 50.0 µM). Also, the growth inhibition in assay [5] (setting [7]) was 98% (active); in assay [5] (setting [8]), 98% (active); in assay [5] (at 50.0 µM) it was 93.5% (active); in assay [6] (setting [7]) it was 60%; in assay [6] (setting [8]) it was 97% (active); in assay [6] (at 50.0 µM), 87.8% (active).
Regarding `CC1=CC(=O)c2c(O)c3c(c(O)c2C1=O)C1C(O)C(C3=O)C23C(=O)c4c(O)c(C)cc(O)c4C(O)=C2C(=O)CC(O)C13` (configuration not stated), the growth inhibition in assay [1] (setting [7]) was -27%; in assay [1] (setting [8]), 93% (active); in assay [1] (at 50.0 µM), 91.5% (active); in assay [2] (setting [7]), 7%; in assay [2] (setting [8]), 98% (active); in assay [2] (at 50.0 µM), 93.3% (active). In addition, the growth inhibition in assay [3] (setting [7]) is -21%; in assay [3] (setting [8]), 96% (active); in assay [3] (at 50.0 µM) it was 92.7% (active); in assay [4] (setting [7]), 14%; in assay [4] (setting [8]), 97% (active); in assay [4] (at 50.0 µM) it was 91.3% (active). For the same compound, the growth inhibition in assay [5] (setting [7]) was 12%; in assay [5] (setting [8]) it was 97% (active); in assay [5] (at 50.0 µM), 91.1% (active); in assay [6] (setting [7]) it was 9%; in assay [6] (setting [8]), 96% (active); in assay [6] (at 50.0 µM), 91.8% (active).
As to `CC12CCC(O)CC1=CCC1C2CCC2(C)C(NC(=O)C(Cc3ccc(O)cc3)NC(=O)OCc3ccccc3)CCC12` (configuration not stated), the growth inhibition in assay [1] (setting [7]) is 24%; in assay [1] (setting [8]) it was 94% (active); in assay [1] (at 50.0 µM) it was -7.7%; in assay [2] (setting [7]) it was 21%; in assay [2] (setting [8]), 97% (active); in assay [2] (at 50.0 µM) it was 2.95%. In addition, the growth inhibition in assay [3] (setting [7]) is 22%; in assay [3] (setting [8]), 96% (active); in assay [3] (at 50.0 µM), -2.85%; in assay [4] (setting [7]) it was 21%; in assay [4] (setting [8]), 94% (active); in assay [4] (at 50.0 µM), 38.6%. Further, the growth inhibition in assay [5] (setting [7]) is -4%; in assay [5] (setting [8]), 93% (active); in assay [5] (at 50.0 µM), -5.4%; in assay [6] (setting [7]), 41%; in assay [6] (setting [8]) it was 96% (active); in assay [6] (at 50.0 µM) it was -8.2%.
In the case of `O=C(Cc1ccccc1)c1ccccc1C(=O)NNc1ccccc1`, the growth inhibition in assay [1] (setting [7]) was 7%; in assay [1] (setting [8]), 18%; in assay [1] (at 50.0 µM) it was 49%; in assay [2] (setting [7]), -5%; in assay [2] (setting [8]), 6%; in assay [2] (at 50.0 µM), -6.4%. Further, the growth inhibition was -4% in assay [3] (setting [7]); -2% in assay [3] (setting [8]); -8% in assay [3] (at 50.0 µM); 4% in assay [4] (setting [7]); 61% in assay [4] (setting [8]); -51.9% in assay [4] (at 50.0 µM). Besides, the growth inhibition in assay [5] (setting [7]) was 43%; in assay [5] (setting [8]), 96% (active); in assay [5] (at 50.0 µM), 26.2%; in assay [6] (setting [7]), 5%; in assay [6] (setting [8]), 22%; in assay [6] (at 50.0 µM), -0.75%.
